Measured values as given in PubChem BioAssay.
Activity calls are given as the source filed them.

Key:
[1] = small molecules captured by biotinylated probe aFSTL3 – biochemical, small-molecule microarray, fluorescence 635/667, stem cell growth factor project, primary screen (AID 1064); conditions: higher = more signal;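 note: measures binding of the biotinylated anti-FSTL3 antibody to printed compounds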
[2] = binders from COS7 lysate, DM2A8 probe, primary screen, torsin A project, cell lysate, small-molecule microarray, fluorescence 635/667 (AID 1065); conditions: higher = more signal, COS7 lysate expressing mutant human TOR1A
[3] = small molecules captured by biotinylated probe aFGF2 – biochemical, small-molecule microarray, fluorescence 635/667, stem cell growth factor project, primary screen (AID 1067); conditions: higher = more signal;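 note: measures binding of biotinylated aFGF2 protein to printed compounds on slides; z-score merges feature fluorescence and signal-to-noise across triplicate slides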
[4] = small molecules captured by biotinylated probe aFGF10 – biochemical, small-molecule microarray, fluorescence 635/667, stem cell growth factor project, primary screen (AID 1071); conditions: higher = more signal;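 note: score merges 667 nm spot intensity and signal to noise from triplicate slides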
[5] = biological target: Neurogenic locus notch homolog protein 2 (Homo sapiens) (UniProt Q04721); test: small molecules binding Notch2 protein – biochemical, small-molecule microarray, 635 nm fluorescence, stem cell growth factors, primary screen (AID 1073); conditions: higher = more signal
[6] = biological target: Pro-neuregulin-1, membrane-bound isoform (Homo sapiens) (UniProt Q02297); test: small molecules binding neuregulin-1 protein – biochemical, small-molecule microarray, fluorescence 635/667, psychiatric disease protein project, primary screen (AID 1075); conditions: NRG1 binding, 635 nm fluorescence, higher = more signal;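 note: score combines 667 nm spot fluorescence with signal to noise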
[7] = tested on: Neuregulin-1 EGF-like domain; test: small molecules binding NRG1 EGF domain – biochemical, small-molecule microarray, 635 nm fluorescence, primary screen (AID 1081); conditions: higher = more signal;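 note: binding of the protein to compounds printed on small-molecule microarray slides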
[8] = FRG1 expression reporter modulators in myotubes – cell-based, C2C12 myotubes, firefly/Renilla luciferase, luminescence, FRG1 inhibition for FSHD, primary screen (AID 1084); conditions: FRG1 promoter luciferase, higher = more signal, called active from +8 up or from −8 down
[9] = small molecules captured by biotinylated probe aFST – biochemical, small-molecule microarray, fluorescence 635/667, stem cell growth factor project, primary screen (AID 1086); conditions: higher = more signal;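 note: score merges 667 nm fluorescence with signal-to-noise of each printed compound spot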
[10] = binders of probe aHhip on microarray, primary screen, stem cell growth factor project, biochemical, small-molecule microarray, fluorescence 635/667 (AID 1087); conditions: higher = more signal;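 note: score merges spot fluorescence at 667nm with spot signal to noise ratio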
[11] = tested on: PRMT1 (protein arginine N-methyltransferase 1); test: small molecules binding arginine methyltransferase PRMT1 – biochemical, small-molecule microarray, 635 nm fluorescence, primary screen (AID 1088); conditions: higher = more signal;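 note: binding of Prmt1 protein to compounds spotted on small-molecule microarray slides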
[12] = growth effects on S. cerevisiae YJM789 – YJM789 clinical isolate, OD600, 24 h, basal, primary screen (AID 1089); conditions: higher = more signal, called active from +8 up or from −8 down;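 note: growth of clinical yeast isolate S. cerevisiae YJM 789 seeded 1000 cells per well; test concentration not given here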
[13] = S. pombe growth modifiers, basal conditions – strain 972, OD600, 24 h, no modulator, primary screen (AID 1090);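 note: basal condition with compound alone and no growth modifier present; test concentration not given here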; conditions: S. pombe 972 growth, higher = more signal, called active from +8 up or from −8 down
[14] = budding yeast growth modifiers under rapamycin – strain BY4716, OD600, 96 h, primary screen (AID 1091); note: test concentration not given here; conditions: S. cerevisiae BY4716 + rapamycin, higher = more signal, called active from +8 up or from −8 down
[15] = biological target: Torsin-1A-interacting protein 2 (Homo sapiens) (UniProt Q8NFQ8); test: small molecules binding lysate-expressed LULL1 – cell lysate, human LULL1 lysate, 635/667 nm fluorescence, primary screen (AID 1092); conditions: small-molecule microarray, hLULL1 lysate binding, 635 nm fluorescence; higher = more signal;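 note: probe is lysate of COS7 cells overexpressing human LULL1; score merges per-feature 667 nm fluorescence with signal-to-noise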
[16] = optical density change of DRC41 E. coli – strain DRC41, OD650, 24 h, E. coli filamentation project, primary screen (AID 1093);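 note: MC1000 strain lacking acrAB efflux and sulA so SOS filamentation is blocked; test concentration not given here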; conditions: E. coli DRC41 growth, higher = more signal, called active from +8 up or from −8 down
[17] = probe aLefty2 binding to arrayed compounds – biochemical, biotinylated probe, 635/667 nm fluorescence, primary screen (AID 1094); conditions: small-molecule microarray, higher = more signal;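 note: score merges spot fluorescence near 667 nm with spot signal-to-noise ratio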
[18] = tested on: Noggin (protein binding on small-molecule microarray); test: small molecules binding Noggin protein – biochemical, 635/667 nm fluorescence, primary screen (AID 1095); conditions: 635 nm fluorescence, higher = more signal;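 note: score merges 667 nm feature fluorescence with signal to noise over triplicate slides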
[19] = biological target: Neurogenic locus notch homolog protein 3 (Homo sapiens) (UniProt Q9UM47); test: small molecules binding NOTCH3 protein – biochemical, 635/667 nm fluorescence, primary screen (AID 1096); conditions: small-molecule microarray, 635 nm fluorescence, higher = more signal
[20] = probe aEGFR binding to arrayed compounds – biochemical, biotinylated probe, 635/667 nm fluorescence, primary screen (AID 1097); conditions: small-molecule microarray, higher = more signal;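 note: probe is a biotinylated anti-EGFR antibody binding compounds printed on slides; score combines fluorescence near 667 nm and signal to noise of each spot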

Torsin-1A-interacting protein 2 (Homo sapiens), sequence (Q8NFQ8 whole entry, looked up): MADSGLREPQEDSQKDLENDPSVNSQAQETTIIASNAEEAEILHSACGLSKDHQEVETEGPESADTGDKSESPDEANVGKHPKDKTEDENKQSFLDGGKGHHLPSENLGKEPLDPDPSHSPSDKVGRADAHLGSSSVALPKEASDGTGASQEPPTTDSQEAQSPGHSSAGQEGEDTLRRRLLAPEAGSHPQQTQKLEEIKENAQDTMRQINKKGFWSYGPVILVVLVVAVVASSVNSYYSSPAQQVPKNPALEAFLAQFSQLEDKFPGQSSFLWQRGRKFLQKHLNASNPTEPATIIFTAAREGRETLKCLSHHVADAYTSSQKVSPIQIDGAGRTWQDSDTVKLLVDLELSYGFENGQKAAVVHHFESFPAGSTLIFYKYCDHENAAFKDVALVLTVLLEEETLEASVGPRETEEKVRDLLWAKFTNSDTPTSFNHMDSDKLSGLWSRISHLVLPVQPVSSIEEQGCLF
Neurogenic locus notch homolog protein 3 (Homo sapiens), sequence (Q9UM47 whole entry, looked up): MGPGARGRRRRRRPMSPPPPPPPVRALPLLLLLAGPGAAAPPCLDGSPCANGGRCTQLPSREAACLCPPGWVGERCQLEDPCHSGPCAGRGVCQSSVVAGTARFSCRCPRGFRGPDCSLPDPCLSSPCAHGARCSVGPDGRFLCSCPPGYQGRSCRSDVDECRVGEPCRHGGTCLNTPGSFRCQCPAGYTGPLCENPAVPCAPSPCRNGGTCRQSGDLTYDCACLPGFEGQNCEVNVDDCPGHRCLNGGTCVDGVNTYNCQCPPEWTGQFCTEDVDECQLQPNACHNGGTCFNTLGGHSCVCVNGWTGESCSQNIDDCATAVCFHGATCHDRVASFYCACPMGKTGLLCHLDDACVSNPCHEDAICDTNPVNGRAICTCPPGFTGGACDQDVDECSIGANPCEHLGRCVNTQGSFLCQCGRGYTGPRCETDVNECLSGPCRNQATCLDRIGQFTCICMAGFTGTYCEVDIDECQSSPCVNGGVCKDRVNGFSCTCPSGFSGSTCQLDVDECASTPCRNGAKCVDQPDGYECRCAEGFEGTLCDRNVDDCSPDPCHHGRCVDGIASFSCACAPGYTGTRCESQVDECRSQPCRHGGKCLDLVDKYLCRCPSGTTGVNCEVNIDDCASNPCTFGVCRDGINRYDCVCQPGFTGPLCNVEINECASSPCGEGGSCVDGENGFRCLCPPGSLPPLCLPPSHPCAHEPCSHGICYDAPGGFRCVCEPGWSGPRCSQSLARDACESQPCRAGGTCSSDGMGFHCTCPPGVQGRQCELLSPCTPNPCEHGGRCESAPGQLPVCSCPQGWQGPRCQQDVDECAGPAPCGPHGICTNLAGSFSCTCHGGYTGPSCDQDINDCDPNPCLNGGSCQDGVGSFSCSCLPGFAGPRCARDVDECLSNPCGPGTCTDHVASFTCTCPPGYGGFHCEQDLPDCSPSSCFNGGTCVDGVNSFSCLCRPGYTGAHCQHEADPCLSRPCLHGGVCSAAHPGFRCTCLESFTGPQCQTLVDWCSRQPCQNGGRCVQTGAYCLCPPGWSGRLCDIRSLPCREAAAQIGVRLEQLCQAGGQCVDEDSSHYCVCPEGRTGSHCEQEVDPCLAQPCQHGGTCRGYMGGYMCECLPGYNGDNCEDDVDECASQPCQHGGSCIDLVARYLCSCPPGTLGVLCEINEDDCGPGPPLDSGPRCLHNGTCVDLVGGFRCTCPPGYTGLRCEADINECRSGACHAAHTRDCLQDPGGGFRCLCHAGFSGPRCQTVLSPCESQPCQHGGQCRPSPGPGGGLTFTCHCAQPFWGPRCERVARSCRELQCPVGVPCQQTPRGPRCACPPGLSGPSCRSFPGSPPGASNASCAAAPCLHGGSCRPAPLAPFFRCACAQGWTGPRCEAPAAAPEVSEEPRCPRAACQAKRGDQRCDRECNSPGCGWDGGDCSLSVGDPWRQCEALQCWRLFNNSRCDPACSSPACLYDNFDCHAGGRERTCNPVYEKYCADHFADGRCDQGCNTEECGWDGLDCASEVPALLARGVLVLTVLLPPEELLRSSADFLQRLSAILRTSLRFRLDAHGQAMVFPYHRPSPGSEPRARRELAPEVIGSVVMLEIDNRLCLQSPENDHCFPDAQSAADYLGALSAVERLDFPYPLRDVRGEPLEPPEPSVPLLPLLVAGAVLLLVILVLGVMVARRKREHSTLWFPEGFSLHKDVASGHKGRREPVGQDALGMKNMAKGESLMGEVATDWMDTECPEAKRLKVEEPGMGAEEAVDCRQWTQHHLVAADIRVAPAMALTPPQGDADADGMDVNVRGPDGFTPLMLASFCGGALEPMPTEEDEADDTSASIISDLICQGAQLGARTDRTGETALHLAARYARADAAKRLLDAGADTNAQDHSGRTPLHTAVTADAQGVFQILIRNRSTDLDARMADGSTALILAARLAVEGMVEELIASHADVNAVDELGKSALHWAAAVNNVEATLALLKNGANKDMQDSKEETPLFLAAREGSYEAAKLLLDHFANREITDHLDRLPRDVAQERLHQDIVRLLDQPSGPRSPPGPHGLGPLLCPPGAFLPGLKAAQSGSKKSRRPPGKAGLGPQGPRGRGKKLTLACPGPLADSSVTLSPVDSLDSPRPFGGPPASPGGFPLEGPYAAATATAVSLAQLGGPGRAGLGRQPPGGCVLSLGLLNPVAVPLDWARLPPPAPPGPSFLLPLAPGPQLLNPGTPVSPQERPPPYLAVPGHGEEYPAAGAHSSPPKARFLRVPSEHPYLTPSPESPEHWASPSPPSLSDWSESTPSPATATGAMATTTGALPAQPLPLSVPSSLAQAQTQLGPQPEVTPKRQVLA
Pro-neuregulin-1, membrane-bound isoform (Homo sapiens), sequence (Q02297 whole entry, looked up, the tested form may be a part, canonical isoform): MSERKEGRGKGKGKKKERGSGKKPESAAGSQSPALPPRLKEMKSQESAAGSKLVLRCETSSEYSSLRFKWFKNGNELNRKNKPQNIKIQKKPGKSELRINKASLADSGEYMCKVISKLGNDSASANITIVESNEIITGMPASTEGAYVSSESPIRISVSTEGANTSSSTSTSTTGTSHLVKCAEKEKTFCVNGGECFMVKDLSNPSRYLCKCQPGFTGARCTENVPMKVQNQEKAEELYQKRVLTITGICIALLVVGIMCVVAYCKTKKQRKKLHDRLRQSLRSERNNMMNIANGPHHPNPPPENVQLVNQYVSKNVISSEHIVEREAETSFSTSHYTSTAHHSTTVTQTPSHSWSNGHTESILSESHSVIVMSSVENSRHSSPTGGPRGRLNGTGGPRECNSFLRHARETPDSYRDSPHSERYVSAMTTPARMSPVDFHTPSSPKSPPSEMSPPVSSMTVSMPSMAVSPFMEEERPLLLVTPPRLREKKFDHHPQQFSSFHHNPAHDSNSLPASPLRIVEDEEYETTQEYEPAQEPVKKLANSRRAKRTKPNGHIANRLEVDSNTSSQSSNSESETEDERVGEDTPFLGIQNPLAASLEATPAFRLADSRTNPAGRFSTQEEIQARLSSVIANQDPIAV

CC[C@@H]1[C@@H]2C3C(=O)N(CC)C(=O)C3CC(=O)[C@@H]2[C@H](c2ccc(C)cc2)N1S(=O)(=O)c1ccc(C)cc1 (stereo not given in full)
composite z-score [1]: -0.38 | composite z-score [2]: 0.0428 | composite z-score [3]: 0.161 | composite z-score [4]: 0.383 | composite z-score [5]: 1.56 | composite z-score [6]: 1.37 | composite z-score [7]: 1.1 | z-score [8]: -1.04 (inactive) | composite z-score [9]: 0.635 | composite z-score [10]: -0.19 | composite z-score [11]: 1.29 | z-score [12]: -2.69 (inactive) | z-score [13]: 0.321 (inactive) | z-score [14]: 0.336 (inactive) | composite z-score [15]: 3.3 | z-score [16]: 0.957 (inactive) | composite z-score [17]: -0.128 | composite z-score [18]: 0.381 | composite z-score [19]: 0.919 | composite z-score [20]: -0.0371

C=CCC(OC(C)=O)[C@@H]1[C@@H](N(Cc2ccc(-c3ccccc3)cc2)C(=O)Cc2ccc(OC)cc2)c2cc(OCCCO)ccc2N1C(=O)c1ccc(-c2ccccc2)cc1 (stereo not given in full)
composite z-score [1]: -0.0141 | composite z-score [2]: 0.253 | composite z-score [3]: -0.0158 | composite z-score [4]: -0.0965 | composite z-score [5]: -0.137 | composite z-score [6]: 0.275 | composite z-score [7]: 0.0056 | z-score [8]: -1.24 (inactive) | composite z-score [9]: 0.0321 | composite z-score [10]: 0.259 | composite z-score [11]: -0.0413 | z-score [12]: -0.445 (inactive) | z-score [13]: -0.512 (inactive) | z-score [14]: -0.542 (inactive) | composite z-score [15]: 0.182 | z-score [16]: 1.23 (inactive) | composite z-score [17]: 0.152 | composite z-score [18]: -0.0829 | composite z-score [19]: -0.255 | composite z-score [20]: -0.0488

COC(=O)[C@@]1(Cc2ccccc2)[C@H]2c3cc(C(=O)N(C)C)n(Cc4ccccn4)c3C[C@H]2CN1C(=O)c1ccccc1
composite z-score [1]: 0.907 | composite z-score [2]: 1.6 | composite z-score [3]: 0.305 | composite z-score [4]: 0.76 | composite z-score [5]: 1.15 | composite z-score [6]: 2.33 | composite z-score [7]: 1.31 | z-score [8]: 1.01 (inactive) | composite z-score [9]: 1.27 | composite z-score [10]: 0.0302 | composite z-score [11]: 0.664 | z-score [12]: 0.249 (inactive) | z-score [13]: 0.87 (inactive) | z-score [14]: 0.963 (inactive) | composite z-score [15]: 3.68 | z-score [16]: -0.537 (inactive) | composite z-score [17]: 0.506 | composite z-score [18]: -0.793 | composite z-score [19]: 1.11 | composite z-score [20]: 0.309

C/C=C/[C@@H](CCn1cc([C@H](O)c2ccccc2)nn1)[Si](C)(C)c1ccc(OC)cc1
composite z-score [1]: 0.683 | composite z-score [2]: 1.28 | composite z-score [3]: -0.0462 | composite z-score [4]: -0.135 | composite z-score [5]: -1.5 | composite z-score [6]: 1.29 | composite z-score [7]: 0.96 | z-score [8]: -1.41 (inactive) | composite z-score [9]: -1.12 | composite z-score [10]: -0.236 | composite z-score [11]: 1.03 | z-score [12]: -2.41 (inactive) | z-score [13]: -0.143 (inactive) | z-score [14]: -0.0906 (inactive) | composite z-score [15]: 1.33 | z-score [16]: 1.43 (inactive) | composite z-score [17]: -0.171 | composite z-score [18]: -0.385 | composite z-score [19]: -0.498 | composite z-score [20]: -0.298

CCCC[C@H]1OB(O)C[C@H]2C1=C(COc1ccccc1)Cn1c(=O)n(-c3ccccc3)c(=O)n12
composite z-score [1]: -0.211 | composite z-score [2]: 0.556 | composite z-score [3]: -0.145 | composite z-score [4]: 0.279 | composite z-score [5]: 0.403 | composite z-score [6]: 1.01 | composite z-score [7]: 0.77 | z-score [8]: -0.971 (inactive) | composite z-score [9]: 0.415 | composite z-score [10]: -0.164 | composite z-score [11]: 0.905 | z-score [12]: 0.54 (inactive) | z-score [13]: -4.94 (inactive) | z-score [14]: 0.59 (inactive) | composite z-score [15]: 2.24 | z-score [16]: -0.298 (inactive) | composite z-score [17]: -0.116 | composite z-score [18]: 0.836 | composite z-score [19]: 0.733 | composite z-score [20]: -0.0947

COCCOC(=O)N1C(=O)[C@@]2(c3cc(C#Cc4ccc(OC)cc4)ccc31)[C@H](C(=O)N1CCc3cc(OC)c(OC)cc3C1)[C@H]1C(=O)O[C@H](c3ccccc3)[C@H](c3ccccc3)N1[C@@H]2c1ccc(OCCO)cc1
composite z-score [1]: -0.172 | composite z-score [2]: 0.454 | composite z-score [3]: -0.0567 | composite z-score [4]: 0.452 | composite z-score [5]: 1.22 | composite z-score [6]: 0.62 | composite z-score [7]: 1.16 | z-score [8]: 1.36 (inactive) | composite z-score [9]: 0.0478 | composite z-score [10]: 0.0623 | composite z-score [11]: 1.33 | z-score [12]: 2.2 (inactive) | z-score [13]: 1.36 (inactive) | z-score [14]: 5.75 (inactive) | composite z-score [15]: 1.32 | z-score [16]: 0.816 (inactive) | composite z-score [17]: -0.104 | composite z-score [18]: 1.22 | composite z-score [19]: 1.15 | composite z-score [20]: 0.0343

O=C1c2ccccc2C(=O)C2CC([C@H]3Oc4ccccc4S(=O)(=O)N4CCC[C@@H]34)=CCC12 (stereo not given in full)
composite z-score [1]: -0.253 | composite z-score [2]: -0.0672 | composite z-score [3]: -0.176 | composite z-score [4]: -0.159 | composite z-score [5]: 0.193 | composite z-score [6]: 0.583 | composite z-score [7]: 0.449 | z-score [8]: -1.71 (inactive) | composite z-score [9]: -0.0883 | composite z-score [10]: 0.21 | composite z-score [11]: -0.739 | z-score [12]: 0.151 (inactive) | z-score [13]: -0.717 (inactive) | z-score [14]: 0.388 (inactive) | composite z-score [15]: -0.312 | z-score [16]: 1.47 (inactive) | composite z-score [17]: -0.116 | composite z-score [18]: 0.162 | composite z-score [19]: -0.42 | composite z-score [20]: -0.124

COc1cc2c(cc1OC)CN(C(=O)[C@@H]1[C@H]3C(=O)O[C@H](c4ccccc4)[C@H](c4ccccc4)N3[C@H](c3ccc(O)cc3)[C@@]13C(=O)Nc1ccc(C#CCNC(N)=O)cc13)CC2
composite z-score [1]: -0.133 | composite z-score [2]: -0.121 | composite z-score [3]: -0.0616 | composite z-score [4]: 0.411 | composite z-score [5]: 0.578 | composite z-score [6]: 0.559 | composite z-score [7]: 0.544 | z-score [8]: 0.238 (inactive) | composite z-score [9]: 0.75 | composite z-score [10]: -0.0994 | composite z-score [11]: 0.666 | z-score [12]: 1.1 (inactive) | z-score [13]: 1.27 (inactive) | z-score [14]: 1.48 (inactive) | composite z-score [15]: 1.22 | z-score [16]: 0.364 (inactive) | composite z-score [17]: 0.0835 | composite z-score [18]: 1.03 | composite z-score [19]: 0.802 | composite z-score [20]: -0.0455

C[C@@H]1ON(c2ccccc2)[C@H](c2ccccc2)[C@H]1C(=O)N1C(=O)OC[C@H]1Cc1ccccc1
composite z-score [1]: -0.414 | composite z-score [2]: 0.464 | composite z-score [3]: -0.127 | composite z-score [4]: 0.464 | composite z-score [5]: 0.844 | composite z-score [6]: 0.243 | composite z-score [7]: 0.539 | z-score [8]: -0.114 (inactive) | composite z-score [9]: 0.138 | composite z-score [10]: 0.0574 | composite z-score [11]: 1.3 | z-score [12]: 0.713 (inactive) | z-score [13]: -0.451 (inactive) | z-score [14]: 0.125 (inactive) | composite z-score [15]: 0.786 | z-score [16]: 0.547 (inactive) | composite z-score [17]: -0.166 | composite z-score [18]: 0.405 | composite z-score [19]: 0.826 | composite z-score [20]: -0.0549

Cc1ccc(S[C@]2(C(=O)NCCN3CCOCC3)CC(=O)N(C3Cc4ccccc4C3)[C@@H]2c2ccc(CO)cc2)cc1
composite z-score [1]: -0.108 | composite z-score [2]: 1.32 | composite z-score [3]: -0.0825 | composite z-score [4]: -0.168 | composite z-score [5]: -0.746 | composite z-score [6]: 1.72 | composite z-score [7]: 1.27 | z-score [8]: -0.611 (inactive) | composite z-score [9]: 0 | composite z-score [10]: -0.0994 | composite z-score [11]: 1.42 | z-score [12]: -0.432 (inactive) | z-score [13]: -0.291 (inactive) | z-score [14]: -0.0611 (inactive) | composite z-score [15]: 2.77 | z-score [16]: 0.7 (inactive) | composite z-score [17]: -0.0928 | composite z-score [18]: -1.11 | composite z-score [19]: -0.521 | composite z-score [20]: -0.222
